Results from PubChem BioAssay AID504500 (NMMLSC, 2011).
Measured potencies and affinities stand elsewhere. The source made the active and inactive calls.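 Rule for the calls: active = compounds whose curve fit is tight, with span above 25% and half-effect concentration below 10 µM; inactive = the rest.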

target: Beta-adrenergic receptor kinase 1 (Homo sapiens) (UniProt P25098); assay: aptamer displacement from bead-bound GRK2 – biochemical, cherry pick 1, bead flow cytometry, dose response (AID 504500); settings: bead-bound biotinylated GRK2, FAM-aptamer displacement; series mostly up to 33 µM
Sequence (P25098 whole entry, looked up): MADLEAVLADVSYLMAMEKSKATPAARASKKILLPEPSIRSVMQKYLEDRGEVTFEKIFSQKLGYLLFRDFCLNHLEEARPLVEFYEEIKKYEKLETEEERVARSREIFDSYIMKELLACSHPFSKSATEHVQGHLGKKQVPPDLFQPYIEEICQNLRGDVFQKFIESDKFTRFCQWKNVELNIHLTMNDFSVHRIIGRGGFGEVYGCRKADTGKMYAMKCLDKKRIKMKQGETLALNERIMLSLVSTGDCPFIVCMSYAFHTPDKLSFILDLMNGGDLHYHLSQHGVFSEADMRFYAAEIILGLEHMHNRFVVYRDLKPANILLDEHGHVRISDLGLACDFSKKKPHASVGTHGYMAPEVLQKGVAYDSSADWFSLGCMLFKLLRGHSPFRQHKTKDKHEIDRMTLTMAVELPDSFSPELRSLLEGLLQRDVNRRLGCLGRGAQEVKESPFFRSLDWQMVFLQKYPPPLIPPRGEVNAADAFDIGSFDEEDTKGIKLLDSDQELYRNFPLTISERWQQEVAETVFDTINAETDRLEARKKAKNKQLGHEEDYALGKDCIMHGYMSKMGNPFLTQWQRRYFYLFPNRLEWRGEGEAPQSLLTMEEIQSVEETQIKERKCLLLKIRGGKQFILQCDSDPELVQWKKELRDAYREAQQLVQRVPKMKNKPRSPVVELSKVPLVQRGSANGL

outcome, inactive:
Cc1ccc(S(=O)(=O)Cc2ccc(C(=O)O)o2)cc1
CC(=O)Nc1ccc(N(C)C)cc1[N+](=O)[O-]
CNC(=O)c1[nH]cnc1C(=O)Nc1ccc(F)cc1
Cn1c(=O)c(C(=O)NNC(=O)c2cccc(Cl)c2)c(O)c2ccccc21
O=C(O)C1Nc2c(O)cc(Cl)c([N+](=O)[O-])c2C2C=CCC12 (stereo not drawn)
O=C(CCS(=O)(=O)c1ccc(Br)s1)N1CCc2ccccc21
O=C(CC1SC(N2CCCCC2)=NC1=O)Nc1cccc(C(=O)NCc2ccc(F)cc2)c1 (stereo not drawn)
Cc1ccc(OCC(=O)c2c(N)n(C)c(=O)n(C)c2=O)c([N+](=O)[O-])n1
COc1ccc(OC)c(N2C(=O)[C@@H]3C(c4ccccc4Cl)=NO[C@@H]3C2=O)c1
COc1ccc(NC(=O)CCS(=O)(=O)c2ccc(Br)s2)cc1
CCC(/C=C1\Sc2ccc(OC)cc2N1CC)=C\c1sc2ccc(OC)cc2[n+]1CCCS(=O)(=O)[O-]
Cc1cc2ccccc2n1CCNC(=O)c1ccccc1
COc1ccc(N2CCN(C(CNS(=O)(=O)c3ccc(C)cc3)c3ccccc3)CC2)cc1 (stereo not drawn)
